Inconclusive results are not listed. Activity calls are given as the source filed them. Rule for the calls, unless noted: active = hit-call score of the fitted dose curve at least 0.9, where 1 is the maximum; inconclusive = response in the unintended direction; inactive = score below 0.9.
How the values were obtained:
[1] = TOX21_p53_BLA_p3_viability: Viability Assessment in the Tox21 HCT-116 p53 Agonism Beta-lactamase Assay, Phase 3 (AID 2283593);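 note: cells exposed to compound for 16 h before reading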
In short: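 HCT-116 cells (4000/well) rested 5 h at 37C, then got DMSO compounds by pin tool (217-fold dilution) for 16 h at 37C, 5% CO2. After the bla read, CellTiter-Glo was added and luminescence read at 30 min, room temperature.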

[2] = molecular target: Cellular tumor antigen p53 (Homo sapiens) (UniProt P04637); assay: TOX21_p53_BLA_p3_ratio: Tox21 HCT-116 p53 Agonism Beta-lactamase Assay, Ratio, Phase 3 (AID 2283596)
In short: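 HCT116 p53-bla cells (4000/well) given compound in DMSO (217-fold dilution) after 5 h, incubated 16 h at 37C. CCF4-AM substrate 2 h at room temperature; 460/530 nm emission ratio, gain fitted against DMSO.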

[3] = TOX21_p53_BLA_p4_viability: Viability Assessment in the Tox21 HCT-116 p53 Agonism Beta-lactamase Assay, Phase 4 (AID 2283597);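 note: hits lower the luminescence signal meaning cytotoxicity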
In short: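 We seeded HCT116 p53 reporter cells at 4000/well and waited 5 h. We then added compounds in DMSO at a 217-fold dilution and incubated for 16 h. Viability was read as CellTiter-Glo luminescence after 30 min at RT.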

[4] = TOX21_p53_BLA_p5_viability: Viability Assessment in the Tox21 HCT-116 p53 Agonism Beta-lactamase Assay, Phase 5 (AID 2283600)
In short: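 Compounds, pinned from DMSO at 217-fold dilution, were left on the cells for 16 h. The viability endpoint was ATP content measured by CellTiter-Glo luminescence, where falling signal reflects cytotoxicity.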

[5] = CCTE_Harrill_HTTr_Viability_MCF7: CCTE's 6-hour Cell Viability Assessment for the High-Throughput Transcriptomics (HTTr) Platform, in MCF-7 cells cultured in DMEM + 10% fetal bovine serum, Harrill Lab (AID 2284010; active = hit-call score of the fitted dose curve at least 0.9, where 1 is the maximum; inactive = score below 0.9)
In short: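 Cells were dosed with chemicals in an eight-point dilution series, imaged 6 hours later for propidium iodide uptake, and the endpoint was analyzed by bidirectional fitting against DMSO as negative control.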

[6] = CCTE_Harrill_HTTr_Apoptosis_MCF7: CCTE's 6-hour Apoptosis Assessment for the High-Throughput Transcriptomics (HTTr) Platform, in MCF-7 cells cultured in DMEM + 10% fetal bovine serum, Harrill Lab (AID 2284011; active = hit-call score of the fitted dose curve at least 0.9, where 1 is the maximum; inactive = score below 0.9)
In short: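 Read-out: CellEvent Caspase 3/7 Green signal by high content imaging, gain-of-signal indicating apoptosis. MCF-7 cells, DMEM + 10% FBS, eight-point dilution series, 6 h exposure. Curves fitted bidirectionally relative to DMSO negative control.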

[7] = CCTE_Harrill_HTTr_CellCount_MCF7: CCTE's Cell Proliferation Assessment for the High-Throughput Transcriptomics (HTTr) Platform, Harrill Lab (AID 2284012);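 note: count of Hoechst-stained nuclei per well by high-content imaging in MCF-7 cells; cells exposed to compound for six hours; intended direction is loss of nuclei count meaning fewer cells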
In short: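 Chemicals in eight-point dilution series are added to MCF-7 cells for six hours, nuclei are stained with Hoechst and imaged, and per-well nuclei counts are fitted in both directions relative to DMSO controls.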

[8] = molecular target: Cellular tumor antigen p53 (Homo sapiens) (UniProt P04637); assay: TOX21_p53_BLA_p5_ratio: Tox21 HCT-116 p53 Agonism Beta-lactamase Assay, Ratio, Phase 5 (AID 2283599)
In short: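 HCT-116 cells carrying a p53-inducible beta-lactamase reporter were seeded at 4000 cells/well and dosed after 5 h with compound in DMSO (217-fold dilution). After 16 h at 37C, CCF4-AM substrate was added for 2 h, and the 460/530 nm emission ratio was scored as gain-of-signal versus DMSO.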

[9] = molecular target: Cellular tumor antigen p53 (Homo sapiens) (UniProt P04637); assay: TOX21_p53_BLA_p4_ratio: Tox21 HCT-116 p53 Agonism Beta-lactamase Assay, Ratio, Phase 4 (AID 2283601)
In short: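 HCT116 cells carrying an inducible beta-lactamase reporter were plated at 4000 cells/well, rested 5 h, then exposed to compounds in DMSO (217-fold dilution) for 16 h at 37C. CCF4-AM substrate was loaded 2 h at room temperature; 460/530 nm emission ratio scored gain-of-signal versus DMSO.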

[10] = molecular target: Cellular tumor antigen p53 (Homo sapiens) (UniProt P04637); assay: TOX21_p53_BLA_p2_ratio: Tox21 HCT-116 p53 Agonism Beta-lactamase Assay, Ratio, Phase 2 (AID 2283592)
In short: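 In this cell-based reporter format, HCT116 cells were dosed with chemicals delivered from DMSO by 217-fold dilution and incubated 16 h at 37C. Emission at 460 and 530 nm after 2 h CCF4-AM loading provided the ratio, fitted upward versus DMSO.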

PGR (gene 5241) [11] = molecular target: PGR (gene 5241) (UniProt P06401); assay: TOX21_PR_BLA_Followup_Antagonist_ratio: Tox21 HEK293 Progesterone Receptor (PR) Antagonism Beta-lactamase Follow-Up Assay, Ratio (AID 2283934)
In short: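 HEK293T PR-UAS-bla, 2% CS-FBS; 6 hr plating, then cpd + R5020 (1 nM final), 16 hr 37C/5% CO2. B/G FRET substrate 2 h RT. Ratio ch2/ch1 vs DMSO; CellTiter-Glo viability multiplexed, autofluorescence checked.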

[12] = TOX21_PR_BLA_Followup_Agonist_viability: Viability Assessment in the Tox21 HEK293 Progesterone Receptor (PR) Agonism Beta-lactamase Follow-Up Assay (AID 2283935);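 note: signal loss means lower viability so actives are cytotoxic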
In short: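 HEK293T PR-UAS-bla, 3,000 cells/well, 2% CS-FBS; 6 hr pre-incubation; cpd in DMSO, 16 hr 37C; LiveBLAzer 2 hr RT, then CellTiter-Glo 30 min RT, luminescence. Decrease = lost viability.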

[13] = TOX21_PR_BLA_Followup_Antagonist_viability: Viability Assessment in the Tox21 HEK293 Progesterone Receptor (PR) Antagonism Beta-lactamase Follow-Up Assay (AID 2283936);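 note: hits lower the luminescence signal meaning cytotoxicity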
In short: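 PR-UAS-bla HEK293T cells (3,000/well, 2% charcoal-stripped FBS) given compound plus R5020 agonist, 16 h at 37C. CellTiter-Glo added after bla read, 30 min at room temperature; luminescence loss indicates cytotoxicity.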

PGR (gene 5241) [14] = molecular target: PGR (gene 5241) (UniProt P06401); assay: TOX21_PR_LUC_Followup_Antagonist: Tox21 HEK293 Progesterone Receptor (PR) Antagonism Luciferase Follow-Up Assay (AID 2283938);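 note: curve fitted upward as signal gain over DMSO baseline despite antagonist label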
In short: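 Luminescence from ONE-Glo reagent, measured after 30 min at room temperature, served as readout. Cells (HEK293 carrying PR-A-luc) had been treated 16 h at 37C with DMSO-dissolved compounds. Activity was fitted against DMSO controls.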

[15] = TOX21_PR_LUC_Followup_Antagonist_viability: Viability Assessment in the Tox21 HEK293 Progesterone Receptor (PR) Antagonism Luciferase Follow-Up Assay (AID 2283940)
In short: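 Multiplexed viability counter-screen: after 5 days in charcoal-stripped-FBS medium, HEK293-PR-A-luc cells are plated, pinned with DMSO-dissolved compounds for 16 h at 37C, and ATP content is quantified luminescently via CellTiter-Glo.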

[16] = TOX21_PR_LUC_Followup_Agonist_viability: Viability Assessment in the Tox21 HEK293 Progesterone Receptor (PR) Agonism Luciferase Follow-Up Assay (AID 2283941);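 note: loss of signal means cytotoxicity so actives lower viability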
In short: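 Cells were kept 5 days in charcoal-stripped serum medium before plating HEK293-PR-A-luc at 3,000 cells/well. After 5 h they received DMSO-dissolved compound and incubated 16 h at 37C. Viability was taken from CellTiter-Glo ATP luminescence.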

Measured: AC50

Cellular tumor antigen p53 (Homo sapiens), sequence (P04637 whole entry, looked up): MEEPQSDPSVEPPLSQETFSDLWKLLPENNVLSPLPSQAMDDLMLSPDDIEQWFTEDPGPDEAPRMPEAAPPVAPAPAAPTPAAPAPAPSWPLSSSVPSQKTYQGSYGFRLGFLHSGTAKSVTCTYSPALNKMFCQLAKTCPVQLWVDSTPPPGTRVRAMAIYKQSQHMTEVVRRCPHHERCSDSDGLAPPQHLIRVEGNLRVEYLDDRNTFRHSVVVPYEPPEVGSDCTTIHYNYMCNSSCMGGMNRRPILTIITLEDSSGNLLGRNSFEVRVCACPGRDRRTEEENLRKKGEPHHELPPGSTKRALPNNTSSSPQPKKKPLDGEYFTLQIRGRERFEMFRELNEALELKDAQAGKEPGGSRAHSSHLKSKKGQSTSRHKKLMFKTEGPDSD
PGR (gene 5241), sequence (P06401 whole entry, looked up): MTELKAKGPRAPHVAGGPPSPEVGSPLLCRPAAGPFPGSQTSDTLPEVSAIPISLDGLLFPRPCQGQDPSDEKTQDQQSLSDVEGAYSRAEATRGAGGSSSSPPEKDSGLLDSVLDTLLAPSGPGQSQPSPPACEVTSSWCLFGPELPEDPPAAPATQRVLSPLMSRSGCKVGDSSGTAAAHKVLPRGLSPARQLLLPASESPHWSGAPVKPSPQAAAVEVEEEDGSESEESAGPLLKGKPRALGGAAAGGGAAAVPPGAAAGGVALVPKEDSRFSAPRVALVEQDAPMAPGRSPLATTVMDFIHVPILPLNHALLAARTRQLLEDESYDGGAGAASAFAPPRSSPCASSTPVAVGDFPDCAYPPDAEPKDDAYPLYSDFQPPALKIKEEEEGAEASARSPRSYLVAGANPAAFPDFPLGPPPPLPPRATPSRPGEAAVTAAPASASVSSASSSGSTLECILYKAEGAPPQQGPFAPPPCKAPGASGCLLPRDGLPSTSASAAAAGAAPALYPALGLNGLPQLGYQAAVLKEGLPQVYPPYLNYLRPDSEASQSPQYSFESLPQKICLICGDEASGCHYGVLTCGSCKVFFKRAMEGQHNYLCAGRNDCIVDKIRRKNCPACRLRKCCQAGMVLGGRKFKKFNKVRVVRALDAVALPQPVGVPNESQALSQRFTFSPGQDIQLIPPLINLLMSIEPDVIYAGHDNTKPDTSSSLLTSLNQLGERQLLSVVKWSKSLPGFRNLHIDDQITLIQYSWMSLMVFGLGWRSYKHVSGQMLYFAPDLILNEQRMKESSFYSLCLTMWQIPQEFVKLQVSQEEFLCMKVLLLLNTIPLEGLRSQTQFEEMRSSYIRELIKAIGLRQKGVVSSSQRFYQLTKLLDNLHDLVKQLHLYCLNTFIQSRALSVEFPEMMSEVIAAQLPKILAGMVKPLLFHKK

CCCCc1c(C)nc(NCC)[nH]c1=O
inactive: [1] | [2] | [3] | [4] | [5] | [6] | [7]

N#CC(Cl)(Cl)Cl
inactive: [1] | [2] | [4]

CCC(=O)O[C@@](Cc1ccccc1)(c1ccccc1)[C@@H](C)CN(C)C
inactive: [1] | [2] | [3] | [8] | [9]

CCS(=O)(=O)CCSP(=O)(OC)OC
inactive: [10] | [9]

CC(C)CCC(=O)O[C@H]1CC[C@H]2[C@@H]3CCC4=CC(=O)CC[C@]4(C)[C@H]3CC[C@]12C
inactive: [1] | [2] | [8] | [4]

C1CCNCC1
inactive: [1] | [2] | [8] | [9]

CC(N)=S
inactive: [10] | [4] | [9] | [5] | [6] | [7]

CNC(=O)OCC[N+](C)(C)C
inactive: [10] | [4] | [9]

CCC(Cl)[N+](=O)[O-] (centres undefined)
inactive: [10] | [8] | [4] | [9]

CN(C)c1ccc(N=Nc2ccccc2)cc1
inactive: [1] | [2] | [3] | [4]

CCN(CC)C(=O)N[C@H]1C[C@@H]2c3cccc4[nH]cc(c34)C[C@H]2N(C)C1
inactive: [1] | [2] | [3] | [4]

CCCCCCC(=O)O[C@H]1CC[C@H]2[C@@H]3CC[C@H]4CC(=O)C=C(C)[C@]4(C)[C@H]3CC[C@]12C
active: [1] 37 µM
inactive: [2] | [8] | [4] | [9]

CCCCc1c(C)nc(NCC)nc1OS(=O)(=O)N(C)C
inactive: [10] | [8] | [5] | [6] | [7]

CC(C)(C#N)C(C)(C)C#N
inactive: [1] | [2] | [3] | [8] | [4] | [9]

COc1ccccc1N1CCNCC1
inactive: [10] | [8] | [4] | [9]

C1CS1
inactive: [1] | [2] | [3] | [8]

CCC1(c2ccccc2)C(=O)NC(=O)N(C(=O)c2ccccc2)C1=O (centres undefined)
inactive: [1] | [2] | [3] | [8] | [4] | [9]

Cc1nnc(-c2ccccc2)c(=O)n1N
inactive: [1] | [2]

NC(=S)c1c(Cl)cccc1Cl
inactive: [1] | [2] | [3] | [8] | [9]

Cc1ccc(N)cc1C
inactive: [10] | [8] | [9]

NC(=S)C(N)=S
inactive: [1] | [2]

C[C@]12CC[C@H]3[C@@H](CCC4=CC(=O)CC[C@@H]43)[C@@H]1CC[C@@H]2OC(=O)CCc1ccccc1
inactive: [1] | [2] | [9] | PGR (gene 5241) [11] | [12] | [13] | PGR (gene 5241) [14] | [15] | [16]

C[N+](C)(C)CCCl
inactive: [1] | [2] | [9]

CCCC[N+]1(C)[C@@H]2CC(OC(=O)[C@H](CO)c3ccccc3)C[C@H]1[C@@H]1O[C@@H]12 (some centres undefined)
inactive: [1] | [2] | [4] | [9]

CC[N+]1(C)CCCC(OC(=O)C(O)(c2ccccc2)c2ccccc2)C1 (centres undefined)
inactive: [1] | [2] | [8] | [4]

Cl/C=C\Cl
inactive: [10] | [9]

CNC(=O)Oc1ccccc1C1OCCO1
inactive: [10] | [8] | [4] | [9]

Reference: PubChem BioAssay (EPA / NIEHS)
